# Reference: PubChem BioAssay (EPA / NIEHS)
# Inconclusive results are not listed. Calls of active or inactive are those of the source. The calls were made as follows: active = hit-call score of the fitted dose curve at least 0.9, where 1 is the maximum; inconclusive = response in the unintended direction; inactive = score below 0.9.
# Assays:
# [1] = ATG_M_06_XSP1: Attagene TRANS-FACTORIAL Multi-Species (XSP1) HepG2 Assay for M06 Transcription Factor (Internal Marker) (AID 2283790)
# Summary of the method: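 This background-control readout tracks M06 reporter mRNA, measured by RT-PCR and capillary electrophoresis. HepG2 cells transiently carrying the GAL4-UAS reporter panel were dosed for 24 h with 3 nM 6-alpha-fluorotestosterone added for partial AR stimulation; increases were scored relative to DMSO.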
# [2] = ATG_M_61_XSP1: Attagene TRANS-FACTORIAL Multi-Species (XSP1) HepG2 Assay for M61 Transcription Factor (Internal Marker) (AID 2283797)
# Summary of the method: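 Background-control readout: reporter transcripts measured by RT-PCR and capillary electrophoresis 24 h after dosing transiently transfected HepG2 multi-reporter cells, with 3 nM 6-alpha-fluorotestosterone present. Fitted in the positive direction relative to DMSO.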
# [3] = biological target: Peroxisome proliferator-activated receptor gamma (Homo sapiens) (UniProt P37231); experiment: ATG_hPPARg_XSP1: Attagene TRANS-FACTORIAL Multi-Species (XSP1) HepG2 Assay for human Peroxisome Proliferator-activated Receptor gamma (PPARg) (AID 2283800)
# Chain of Peroxisome proliferator-activated receptor gamma (Homo sapiens) (P37231 whole entry, looked up, the tested form may be a part): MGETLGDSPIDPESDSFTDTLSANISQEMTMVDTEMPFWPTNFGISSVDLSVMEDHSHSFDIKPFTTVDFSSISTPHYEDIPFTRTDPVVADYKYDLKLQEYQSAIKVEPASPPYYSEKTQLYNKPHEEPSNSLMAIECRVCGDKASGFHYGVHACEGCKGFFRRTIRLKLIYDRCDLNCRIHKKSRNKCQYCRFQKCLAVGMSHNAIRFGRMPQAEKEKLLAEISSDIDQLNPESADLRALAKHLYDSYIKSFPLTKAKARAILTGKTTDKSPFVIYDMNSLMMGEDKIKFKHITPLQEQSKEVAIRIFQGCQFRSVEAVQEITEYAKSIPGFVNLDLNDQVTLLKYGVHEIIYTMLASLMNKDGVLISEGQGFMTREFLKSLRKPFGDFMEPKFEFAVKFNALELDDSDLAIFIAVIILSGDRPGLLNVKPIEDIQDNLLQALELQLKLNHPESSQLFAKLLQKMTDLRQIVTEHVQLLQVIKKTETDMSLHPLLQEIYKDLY
# Summary of the method: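 Reporter mRNA induction, measured by RT-PCR with capillary electrophoresis 24 h after dosing, scored as gain over DMSO. Transfected HepG2 cells express exogenous NR-Gal4 chimeras driving GAL4-UAS reporters; medium includes 3 nM 6-alpha-fluorotestosterone.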
# [4] = biological target: mouse Peroxisome Proliferator-activated Receptor gamma (PPARg), Pparg (gene 19016) (UniProt P37238); experiment: ATG_mPPARg_XSP1: Attagene TRANS-FACTORIAL Multi-Species (XSP1) HepG2 Assay for mouse Peroxisome Proliferator-activated Receptor gamma (PPARg) (AID 2283802)
# Chain of mouse Peroxisome Proliferator-activated Receptor gamma (PPARg), Pparg (gene 19016) (P37238 whole entry, looked up, the tested form may be a part): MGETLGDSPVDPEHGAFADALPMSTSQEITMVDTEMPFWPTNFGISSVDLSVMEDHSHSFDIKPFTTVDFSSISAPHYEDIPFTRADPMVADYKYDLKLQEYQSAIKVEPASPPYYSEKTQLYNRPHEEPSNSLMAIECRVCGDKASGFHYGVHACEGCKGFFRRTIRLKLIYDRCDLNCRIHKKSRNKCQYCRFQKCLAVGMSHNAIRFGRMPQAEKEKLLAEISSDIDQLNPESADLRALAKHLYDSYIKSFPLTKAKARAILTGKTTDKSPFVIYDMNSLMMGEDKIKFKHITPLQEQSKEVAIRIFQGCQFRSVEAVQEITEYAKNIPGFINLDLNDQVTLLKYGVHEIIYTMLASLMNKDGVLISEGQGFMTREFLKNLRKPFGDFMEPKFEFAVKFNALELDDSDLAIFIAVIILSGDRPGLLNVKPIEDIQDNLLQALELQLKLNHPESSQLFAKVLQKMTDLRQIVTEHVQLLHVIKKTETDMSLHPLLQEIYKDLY
# Summary of the method: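 Readout is reporter mRNA induction, measured by RT-PCR with 6-FAM labelling, HpaI digestion and capillary electrophoresis, 24 h post-dose relative to DMSO. Transient multi-reporter transfection of human HepG2 with mouse PPARg–GAL4 fusion; 3 nM 6-alpha-fluorotestosterone included.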
# [5] = biological target: Nuclear receptor subfamily 1 group I member 2 (Mus musculus) (UniProt O54915); experiment: ATG_mPXR_XSP1: Attagene TRANS-FACTORIAL Multi-Species (XSP1) HepG2 Assay for mouse Pregnane X Receptor (PXR) (AID 2283803)
# Chain of Nuclear receptor subfamily 1 group I member 2 (Mus musculus) (O54915 whole entry, looked up, the tested form may be a part): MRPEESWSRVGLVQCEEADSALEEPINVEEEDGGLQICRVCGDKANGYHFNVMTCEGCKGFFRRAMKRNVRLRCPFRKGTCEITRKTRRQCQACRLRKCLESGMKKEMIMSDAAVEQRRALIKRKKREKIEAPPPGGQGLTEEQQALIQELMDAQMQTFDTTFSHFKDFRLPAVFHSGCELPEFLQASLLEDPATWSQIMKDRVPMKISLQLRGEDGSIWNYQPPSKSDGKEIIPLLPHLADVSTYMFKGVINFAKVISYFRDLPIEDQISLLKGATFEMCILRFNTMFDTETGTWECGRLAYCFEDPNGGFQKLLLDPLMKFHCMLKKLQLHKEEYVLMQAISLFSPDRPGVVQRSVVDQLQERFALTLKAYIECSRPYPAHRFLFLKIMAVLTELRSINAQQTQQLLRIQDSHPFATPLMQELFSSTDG
# Summary of the method: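 Transiently transfected HepG2 cells expressing a receptor-Gal4 chimera drive a GAL4-UAS reporter; 3 nM 6-alpha-fluorotestosterone included. Reporter mRNA read 24 h post-dose by RT-PCR and capillary electrophoresis; gain of signal relative to DMSO.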
# [6] = biological target: frog Thyroid hormone Receptor alpha (TRa), thra-a (gene 397942) (UniProt P15204); experiment: ATG_frTRa_XSP1: Attagene TRANS-FACTORIAL Multi-Species (XSP1) HepG2 Assay for frog Thyroid hormone Receptor alpha (TRa) (AID 2283804)
# Chain of frog Thyroid hormone Receptor alpha (TRa), thra-a (gene 397942) (P15204 whole entry, looked up, the tested form may be a part): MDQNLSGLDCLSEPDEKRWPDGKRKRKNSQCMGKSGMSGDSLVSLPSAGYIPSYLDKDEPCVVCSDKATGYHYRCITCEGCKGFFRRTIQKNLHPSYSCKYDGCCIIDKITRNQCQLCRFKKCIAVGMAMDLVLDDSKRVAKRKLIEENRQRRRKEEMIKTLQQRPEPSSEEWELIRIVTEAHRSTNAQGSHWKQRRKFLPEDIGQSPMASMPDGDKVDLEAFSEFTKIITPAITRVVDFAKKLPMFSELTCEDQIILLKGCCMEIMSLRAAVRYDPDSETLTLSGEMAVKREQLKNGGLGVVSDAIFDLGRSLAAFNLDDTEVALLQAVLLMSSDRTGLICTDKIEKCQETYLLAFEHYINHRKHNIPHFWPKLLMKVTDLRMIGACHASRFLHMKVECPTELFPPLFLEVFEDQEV
# Summary of the method: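 Reporter transcript induction, measured by RT-PCR with 6-FAM labelling and capillary electrophoresis, 24 hr after dosing transiently transfected HepG2 cells expressing a frog TRa-GAL4 fusion; medium contained 3 nM 6-alpha-fluorotestosterone; increase over DMSO scored.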
# [7] = biological target: GAL4 Transcription Factor (Internal Marker), GAL4 (gene 855828) (UniProt P04386); experiment: ATG_GAL4_XSP1: Attagene TRANS-FACTORIAL Multi-Species (XSP1) HepG2 Assay for GAL4 Transcription Factor (Internal Marker) (AID 2283789)
# Chain of GAL4 Transcription Factor (Internal Marker), GAL4 (gene 855828) (P04386 whole entry, looked up, the tested form may be a part): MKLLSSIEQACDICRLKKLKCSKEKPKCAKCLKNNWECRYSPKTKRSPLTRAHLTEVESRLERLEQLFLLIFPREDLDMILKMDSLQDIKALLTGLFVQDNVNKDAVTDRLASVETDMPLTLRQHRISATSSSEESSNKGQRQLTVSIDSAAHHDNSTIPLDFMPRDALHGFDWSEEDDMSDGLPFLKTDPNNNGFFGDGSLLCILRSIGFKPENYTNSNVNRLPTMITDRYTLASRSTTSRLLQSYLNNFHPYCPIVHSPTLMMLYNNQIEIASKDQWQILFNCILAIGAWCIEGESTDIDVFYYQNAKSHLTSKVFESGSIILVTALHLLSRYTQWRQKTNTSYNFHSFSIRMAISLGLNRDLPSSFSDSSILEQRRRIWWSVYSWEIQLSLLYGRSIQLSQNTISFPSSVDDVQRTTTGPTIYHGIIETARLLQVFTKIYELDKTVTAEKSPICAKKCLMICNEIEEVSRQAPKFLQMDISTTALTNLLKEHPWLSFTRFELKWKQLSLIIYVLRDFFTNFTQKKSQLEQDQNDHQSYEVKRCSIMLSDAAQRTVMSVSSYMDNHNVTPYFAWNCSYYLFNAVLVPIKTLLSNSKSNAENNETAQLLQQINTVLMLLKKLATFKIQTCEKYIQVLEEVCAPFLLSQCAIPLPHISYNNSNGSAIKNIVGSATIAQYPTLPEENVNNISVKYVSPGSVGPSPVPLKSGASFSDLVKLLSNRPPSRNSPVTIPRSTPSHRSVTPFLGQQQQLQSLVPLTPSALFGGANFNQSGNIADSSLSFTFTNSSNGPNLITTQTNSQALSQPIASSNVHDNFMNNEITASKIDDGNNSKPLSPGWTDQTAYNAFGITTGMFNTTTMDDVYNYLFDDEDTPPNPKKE
# Summary of the method: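 This background-control endpoint measures GAL4-driven reporter mRNA via RT-PCR and capillary electrophoresis of labelled fragments. Transiently transfected HepG2 cells were treated 24 h, with 3 nM 6-alpha-fluorotestosterone included, and gain-of-signal was fitted against DMSO.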
# [8] = ATG_M_32_XSP1: Attagene TRANS-FACTORIAL Multi-Species (XSP1) HepG2 Assay for M32 Transcription Factor (Internal Marker) (AID 2283799)
# Summary of the method: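 Reporter transcripts from the M32 internal-control unit measured by RT-PCR, FAM labelling, HpaI digestion and capillary electrophoresis after 24 h compound exposure of transfected HepG2, 3 nM 6-alpha-fluorotestosterone included; DMSO baseline, positive-direction fit.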
# [9] = test system: zebrafish Peroxisome Proliferator-activated Receptor gamma (PPARg), gene 557037; experiment: ATG_zfPPARg_XSP1: Attagene TRANS-FACTORIAL Multi-Species (XSP1) HepG2 Assay for zebrafish Peroxisome Proliferator-activated Receptor gamma (PPARg) (AID 2283801)
# Procedure: ATG_XSP1_multi-species_TRANS is a cell-based, multiplexed assay created by modifying the existing Attagene TRANS-FACTORIAL system to include a panel of nuclear receptors from some or all the following species: human (Homo sapiens), mouse (Mus musculus), frog (Xenopus laevis), zebrafish (Danio rerio), chicken (Gallus gallus), and turtle (Chrysemys picta). The ECOTOX-FACTORIAL format uses HepG2, a human liver cell line, with measurements taken at 24 hours after chemical dosing in a 24-well plate. Xsp1 included 3 nM 6-alpha-fluorotestosterone to partially stimulate the androgen receptor.ATG_zfPPARg_XSP1 is one of 29 assay components measured or calculated from the ATG_XSP1_multi-species_TRANS assay. It is designed to make measurements of mRNA induction, a form of inducible reporter, as detected with fluorescence intensity signals by Reverse transcription polymerase chain reaction (RT-PCR) and Capillary electrophoresis technology.The assay endpoint ATG_zfPPARg_XSP1 was analyzed in the positive analysis fitting direction relative to DMSO as the negative control and baseline of activity. […] Furthermore, this assay endpoint can be referred to as a primary readout, because this assay has produced multiple assay endpoints where this one serves a reporter gene function. […]
# [10] = biological target: human Thyroid hormone Receptor alpha (TRa), THRA (gene 7067) (UniProt P10827); experiment: ATG_hTRa_XSP1: Attagene TRANS-FACTORIAL Multi-Species (XSP1) HepG2 Assay for human Thyroid hormone Receptor alpha (TRa) (AID 2283805)
# Chain of human Thyroid hormone Receptor alpha (TRa), THRA (gene 7067) (P10827 whole entry, looked up, the tested form may be a part): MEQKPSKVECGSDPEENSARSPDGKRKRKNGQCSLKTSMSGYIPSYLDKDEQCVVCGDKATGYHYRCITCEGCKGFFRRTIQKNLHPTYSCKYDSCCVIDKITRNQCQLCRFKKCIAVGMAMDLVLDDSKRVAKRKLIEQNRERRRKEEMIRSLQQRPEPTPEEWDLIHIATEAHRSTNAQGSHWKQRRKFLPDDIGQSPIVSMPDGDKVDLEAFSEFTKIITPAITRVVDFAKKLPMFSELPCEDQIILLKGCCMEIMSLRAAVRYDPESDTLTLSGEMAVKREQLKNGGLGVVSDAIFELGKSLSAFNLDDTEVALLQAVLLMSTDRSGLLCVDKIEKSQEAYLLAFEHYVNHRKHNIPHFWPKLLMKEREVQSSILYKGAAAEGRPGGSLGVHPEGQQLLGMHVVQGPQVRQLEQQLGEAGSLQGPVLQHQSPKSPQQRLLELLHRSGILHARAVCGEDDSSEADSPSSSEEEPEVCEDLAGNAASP
# Summary of the method: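 Reporter transcripts from the human TRa-Gal4 TRANS unit quantified by RT-PCR, fluorescent labeling and capillary electrophoresis after 24 hours of chemical exposure in transfected HepG2 cells; medium contains 3 nM 6-alpha-fluorotestosterone. Positive direction fit against DMSO.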
SMILES,outcome [1],outcome [2],outcome [3],AC50 [4],AC50 [5],outcome [6],outcome [7],outcome [8],outcome [9],outcome [4],outcome [5],AC50 [6],AC50 [10]
CC(=O)O[C@]1(C(C)=O)CC[C@H]2[C@@H]3C=C(Cl)C4=CC(=O)[C@@H]5C[C@@H]5[C@]4(C)[C@H]3CC[C@@]21C,inactive,inactive,inactive,20.2 µM (active),0.347 µM (active),inactive,–,–,–,–,–,–,–
CCN(CC)CCOc1ccc(C(=C(Cl)c2ccccc2)c2ccccc2)cc1,inactive,inactive,inactive,–,–,–,inactive,inactive,inactive,inactive,inactive,0.945 µM (active),1.93 µM (active)
